Assay results from PubChem BioAssay AID1511 (Johns Hopkins Ion Channel Center, 2009).
Screen size: about 310,000 compounds; about 1,600 (0.52%) were called active.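 The calls were made as follows: active = activation above the mean of controls blocked by dofetilide plus 5 SD; inactive = the rest.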 This excerpt belongs to a sample that is enriched for actives.

Target: Voltage-gated inwardly rectifying potassium channel KCNH2 (Homo sapiens) (UniProt Q12809)
Test: compounds relieving dofetilide block of hERG – cell-based, CHO-hERG, FluxOR thallium flux, dofetilide IC70, primary screen (AID 1511);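 also: thallium influx through hERG after potassium depolarization seen as dye fluorescence rise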
Conditions: dofetilide IC70 present, at 10 µM, hits give high values

Voltage-gated inwardly rectifying potassium channel KCNH2 (Homo sapiens), sequence (Q12809 whole entry, looked up): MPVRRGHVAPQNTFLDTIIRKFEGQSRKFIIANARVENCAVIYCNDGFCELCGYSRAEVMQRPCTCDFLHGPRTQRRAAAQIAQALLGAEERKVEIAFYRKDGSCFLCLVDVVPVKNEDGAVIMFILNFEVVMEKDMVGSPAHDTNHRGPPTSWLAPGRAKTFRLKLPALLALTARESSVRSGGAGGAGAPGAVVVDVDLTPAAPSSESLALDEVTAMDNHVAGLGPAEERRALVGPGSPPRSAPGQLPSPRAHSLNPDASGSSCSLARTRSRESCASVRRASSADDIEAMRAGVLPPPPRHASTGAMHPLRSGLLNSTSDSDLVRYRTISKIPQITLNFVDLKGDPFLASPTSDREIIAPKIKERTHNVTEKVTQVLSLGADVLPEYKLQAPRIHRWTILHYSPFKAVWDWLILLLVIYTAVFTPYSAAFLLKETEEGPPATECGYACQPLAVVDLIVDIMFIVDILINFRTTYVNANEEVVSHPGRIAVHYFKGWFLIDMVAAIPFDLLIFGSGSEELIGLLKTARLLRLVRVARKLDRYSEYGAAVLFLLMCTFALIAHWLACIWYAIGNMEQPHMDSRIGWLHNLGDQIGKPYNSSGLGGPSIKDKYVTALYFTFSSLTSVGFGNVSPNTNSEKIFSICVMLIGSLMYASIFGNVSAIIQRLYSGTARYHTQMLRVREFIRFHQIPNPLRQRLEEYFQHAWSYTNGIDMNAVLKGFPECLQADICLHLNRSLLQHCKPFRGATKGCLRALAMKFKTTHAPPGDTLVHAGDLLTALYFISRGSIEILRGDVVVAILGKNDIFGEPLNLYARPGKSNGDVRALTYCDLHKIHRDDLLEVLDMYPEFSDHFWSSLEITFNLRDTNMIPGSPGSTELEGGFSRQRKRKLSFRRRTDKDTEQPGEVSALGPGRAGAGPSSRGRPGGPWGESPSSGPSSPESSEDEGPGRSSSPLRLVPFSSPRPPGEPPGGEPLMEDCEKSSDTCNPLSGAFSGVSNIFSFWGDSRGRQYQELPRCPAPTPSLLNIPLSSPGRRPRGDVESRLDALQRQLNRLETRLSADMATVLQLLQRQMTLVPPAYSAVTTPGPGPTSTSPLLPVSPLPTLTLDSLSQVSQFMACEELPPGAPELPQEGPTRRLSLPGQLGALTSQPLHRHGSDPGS

Q: How did the activation (rescue from dofetilide block), less the hit threshold turn out when `O=C(COC(=O)c1ccccc1NC(=O)c1ccco1)Nc1ccc2c(c1)OC(F)(F)O2` was run?
A: -13.6% (inactive)

Q: How did the activation (rescue from dofetilide block), less the hit threshold turn out when `CCOC(=O)N1CCC(NC(=O)c2ccc3nc(N4CCOCC4)sc3c2)CC1` was run?
A: -5.7% (inactive)

Q: For `O=C(Cn1cnc2ccccc2c1=O)Nc1cccc(S(=O)(=O)N2CCCCC2)c1`, which activation (rescue from dofetilide block), less the hit threshold is on record?
A: -13.8% (inactive)

Q: For `Cc1onc(-c2ccc(Cl)cc2)c1-c1ccnn1S(=O)(=O)c1ccc(Cl)cc1`, which activation (rescue from dofetilide block), less the hit threshold is on record?
A: -7.23% (inactive)

Q: For `N#CC1=C(N)N(c2ccc(F)cc2)C(=O)C1`, which activation (rescue from dofetilide block), less the hit threshold is on record?
A: 3.49% (inactive)

Q: `CC1CC(C)CN(C(=O)CSc2ccsc2[N+](=O)[O-])C1` (stereo not drawn) was tested. Which activation (rescue from dofetilide block), less the hit threshold did it give?
A: -2.19% (inactive)

Q: Which activation (rescue from dofetilide block), less the hit threshold does the source give for `CCOC(=O)c1sc(=S)n2c1[nH]c(=O)c1ccc(C(=O)OC)cc12` here?
A: 77.9% (active)

Q: Which activation (rescue from dofetilide block), less the hit threshold does the source give for `O=C1c2ccccc2C(=O)N1CCCc1nc(-c2ccccc2)no1` here?
A: -6.67% (inactive)

Q: `Cc1cccc(S(=O)(=O)N2CN(CC3CCCO3)c3nc4ccccc4nc32)c1` (stereo not drawn) was tested. Which activation (rescue from dofetilide block), less the hit threshold did it give?
A: -10.3% (inactive)

Q: How did the activation (rescue from dofetilide block), less the hit threshold turn out when `CCc1ccc(NC(=O)C(=O)NNC(=O)c2cccs2)cc1` was run?
A: 46.7% (active)

Q: How did the activation (rescue from dofetilide block), less the hit threshold turn out when `CCc1nnc(NC(=O)c2c(O)c3c([nH]c2=O)CCCC3)s1` was run?
A: -12.7% (inactive)

Q: Which activation (rescue from dofetilide block), less the hit threshold does the source give for `CCOC(=O)N1CCN(C(=O)c2ccc(CN(c3ccc(C)c(C)c3)S(C)(=O)=O)cc2)CC1` here?
A: 4.64% (active)

Q: For `CC(C)c1ccc(S(=O)(=O)NC2CCCC2)cc1`, which activation (rescue from dofetilide block), less the hit threshold is on record?
A: -6% (inactive)

Q: `O=C(Nc1ccc(-c2cscn2)cc1)C1CCCN(Cc2ccc(CO)o2)C1` (stereo not drawn) was tested. Which activation (rescue from dofetilide block), less the hit threshold did it give?
A: -2.17% (inactive)

Q: `CCN1CCCC1CNC(=O)Cn1cnc2ccc(S(=O)(=O)N3CCC(C)CC3)cc2c1=O` (stereo not drawn) was tested. Which activation (rescue from dofetilide block), less the hit threshold did it give?
A: 7.23% (active)

Q: For `CCCN(C(=O)CSc1nnnn1C)c1c(N)n(Cc2ccccc2)c(=O)[nH]c1=O`, which activation (rescue from dofetilide block), less the hit threshold is on record?
A: -7.93% (inactive)

Q: `CCCNC(=O)COc1coc(CN2CCN(Cc3ccccc3)CC2)cc1=O` was tested. Which activation (rescue from dofetilide block), less the hit threshold did it give?
A: -2.43% (inactive)

Q: Which activation (rescue from dofetilide block), less the hit threshold does the source give for `Cc1cccc(C(=O)NC(=S)N(C)C2CCCCC2)c1` here?
A: 11.6% (active)

Q: How did the activation (rescue from dofetilide block), less the hit threshold turn out when `S=c1[nH]c2ccccc2c2ccccc12` was run?
A: 6.26% (active)

Q: `Cc1nn(C)cc1N1C(=O)c2cccc3c(N)ccc(c23)C1=O` was tested. Which activation (rescue from dofetilide block), less the hit threshold did it give?
A: -54.8% (inactive)

Q: For `Cc1nc2ccc(C(=O)N/N=C/c3ccc(O)cc3)cc2[nH]1`, which activation (rescue from dofetilide block), less the hit threshold is on record?
A: -13.1% (inactive)

Q: How did the activation (rescue from dofetilide block), less the hit threshold turn out when `NS(=O)(=O)c1cccc(NC(=O)CC23CC4CC(CC(Br)(C4)C2)C3)c1` was run?
A: -7.94% (inactive)

Q: How did the activation (rescue from dofetilide block), less the hit threshold turn out when `O=c1oc2ccccc2cc1-c1cn(-c2ccccc2)c(=S)[nH]1` was run?
A: -6.67% (inactive)

Q: How did the activation (rescue from dofetilide block), less the hit threshold turn out when `Cc1ccc(NC(=O)CSCC(=O)NC2CCCCC2)cc1` was run?
A: -3.26% (inactive)

Q: For `O=[N+]([O-])c1ccc(N2CCN(c3ccc(F)cc3)CC2)cn1`, which activation (rescue from dofetilide block), less the hit threshold is on record?
A: -4.38% (inactive)

Q: `COc1cc(Br)cc(/C=N/c2ncn[nH]2)c1O` was tested. Which activation (rescue from dofetilide block), less the hit threshold did it give?
A: -7.59% (inactive)

Q: With `Cc1cc(C)c(NC(=O)CSc2nc3ccncc3[nH]2)c(C)c1` as the molecule, how does the activation (rescue from dofetilide block), less the hit threshold read?
A: -2.72% (inactive)

Q: `COc1cc(S(=O)(=O)N2CCOCC2)ccc1NC(=O)COc1ccc(N(C)S(=O)(=O)c2ccc(C)cc2)cc1` was tested. Which activation (rescue from dofetilide block), less the hit threshold did it give?
A: -22.3% (inactive)
